# Results: PubChem BioAssay (NCATS)
# Results filed as inconclusive are left out. Entries that show only a call come without a potency. Calls of active or inactive are those of the source. Unless noted, calls follow the shape of the dose curve; as a rule, active = well fitted curve in the direction sought with a large enough effect; inconclusive = small, poorly fitted or top-dose-only effect, or another doubt; inactive = no such curve, though single readings can be large; an effect the other way counts as inactive or inconclusive.
# Tests used:
# [1] = qHTS assay for measurement of the activity of small molecule inhibitors on Zika virus induced Caspase-3 activity in human astrocytoma cells (AID 1224859); also: potency is read from the fitted curve at half-maximal effect
# Summary of the method: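 Human SNB-19 astrocytoma cells in RPMI 1640 with 10% FBS receive compound one hour ahead of Zika virus at 2 FFU/cell. After 6 h infection, caspase-3/7 activity is detected by Caspase-Glo luminescence.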
# [2] = qHTS assay to identify small molecule inhibitors of chordoma cells - UCH-1 (AID 1259355); also: nearly all actives have a fitted effect of over 55% in size; also: potency is read from the fitted curve at half-maximal effect
# Summary of the method: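 Screening used approved and investigational drugs in 15-point titration against 800 seeded cells per well. A fixed combination of auranofin with camptothecin, doxorubicin, rubitecan and topotecan followed compound addition, and growth was scored by CellTiter-Glo after 48hr.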
# [3] = qHTS assay to identify small molecule inhibitors of chordoma cells - UCH-2 (AID 1259356)
# [4] = qHTS profiling of the MIPE4 collection as inhibitors of Plasmodium falciparum (3D7) proliferation (AID 743344; call rule not given here); conditions: P. falciparum 3D7 in erythrocytes, SYBR Green DNA fluorescence, 72 h; at 28.5 µM (top of the series)
# Summary of the method: (§1)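 Parasite DNA was quantified by SYBR Green I fluorescence (ex 485, em 535 nm) after overnight lysis in saponin/Triton buffer at room temperature. Cultures at 0.3% parasitemia and 2.5% hematocrit were first exposed to compound for 72 h at 37 C; signals were normalised to artemisinin (0.29 uM) and vehicle wells.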
# [5] = qHTS profiling of the MIPE4 collection as inhibitors of Plasmodium falciparum (DD2) proliferation (AID 743345; call rule not given here); conditions: P. falciparum Dd2 in erythrocytes, SYBR Green DNA, 72 h; at 28.5 µM (top of the series)
# Summary of the method: as §1
# [6] = qHTS profiling of the MIPE4 collection as inhibitors of Plasmodium falciparum (DD2) proliferation (Rep 2) (AID 743346; call rule not given here); conditions: P. falciparum Dd2 in erythrocytes, SYBR Green DNA, 72 h; at 28.5 µM (top of the series)
# Summary of the method: as §1
# [7] = qHTS profiling of the MIPE4 collection as inhibitors of Plasmodium falciparum (HB3) proliferation (AID 743347; call rule not given here); conditions: P. falciparum HB3 in erythrocytes, SYBR Green DNA, 72 h; at 28.5 µM (top of the series)
# Summary of the method: as §1
# [8] = Identifying Small Molecule Inhibitors of Pancreatic Cancer Stem Cells (SN12C, Adherent) (AID 1259358);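 also: potency is read from the fitted curve at half-maximal effect; cell survival measured after 48 h of compound exposure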
# Summary of the method: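 Endpoint: ATP-based luminescence, 48 h drug exposure. Bortezomib at 9.2 uM final as full-kill control; DMSO vehicle as negative control; activity normalized between vehicle and cell-free wells.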
# [9] = Identifying Small Molecule Inhibitors of Pancreatic Cancer Stem Cells (Panc1, Spheroid) (AID 1259359); conditions: Panc1 spheroid cancer stem cell viability;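 also: potency is read from the fitted curve at half-maximal effect; compound exposure lasted 48 h before reading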
# Summary of the method: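 After a 4 h attachment period, compounds were pinned into wells and cultures held 48 h under standard incubator conditions. Viability was then measured as CellTiter-Glo luminescence following 10 min at room temperature.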
smiles,measurement,setting,value
N=c1ccn2c(n1)O[C@H]1[C@H](O)[C@@H](CO)O[C@H]12,Potency,[1],inactive
same,Potency,[2],inactive
same,Potency,[3],inactive
CCCCC1C(=O)N(c2ccccc2)N(c2ccc(O)cc2)C1=O (stereo unspecified),Potency,[1],inactive
same,Potency,[2],inactive
C[N+](C)(C)CCOP(=O)(O)OP(=O)([O-])OC[C@H]1O[C@@H](n2ccc(N)nc2=O)[C@H](O)[C@@H]1O,Potency,[1],inactive
same,Potency,[2],inactive
same,Potency,[3],inactive
CC(C(=O)O)c1ccc(C(=O)c2ccccc2)s1 (stereo unspecified),Potency,[1],14.1 µM (active)
same,Potency,[2],inactive
same,Potency,[3],inactive
O=C(O)c1cc(O)c(O)c(O)c1,Potency,[1],inactive
same,Potency,[2],inactive
CCCCCCOc1ccccc1C(N)=O,Potency,[1],inactive
same,Potency,[2],inactive
same,Potency,[3],inactive
CCC1C(=O)OCC1Cc1cncn1C (stereo unspecified),Potency,[1],inactive
same,Potency,[2],inactive
Cc1ccccc1CNc1ncnc2c1ncn2C1OC(CO)C(O)C1O (stereo unspecified),Potency,[1],inactive
same,Potency,[2],inactive
Cc1cc(O)c2ccccc2c1O,Potency,[1],inactive
same,Potency,[2],inactive
same,Potency,[3],inactive
c1ccc2sc(SSc3nc4ccccc4s3)nc2c1,Potency,[1],inactive
same,Potency,[2],inactive
same,Potency,[3],inactive
Cc1ccc(C(=O)c2ccc(CC(=O)O)n2C)cc1,Potency,[1],inactive
same,Potency,[2],inactive
same,Potency,[3],inactive
COc1cc2c3cc1Oc1cc(ccc1O)C[C@@H]1c4c(cc(OC)c(O)c4Oc4ccc(cc4)C[C@@H]3N(C)CC2)CC[N+]1(C)C,Potency,[1],inactive
same,Potency,[2],inactive
same,Potency,[3],inactive
CC(N)C(=O)OC(C)(C)Cc1ccc(Cl)cc1 (stereo unspecified),Potency,[1],inactive
same,Potency,[2],inactive
same,Potency,[3],inactive
Cc1nc2ccccc2n1Cc1ccc(Cl)cc1,Potency,[1],inactive
same,Potency,[2],inactive
same,Potency,[3],inactive
O=C(/C=C/c1ccccc1)NCCO,Potency,[1],inactive
same,Potency,[2],inactive
same,Potency,[3],inactive
COc1cc(NC(C)CCCN)c2ncccc2c1 (stereo unspecified),"parasite growth, % of DMSO control",[4],7.16%
same,"parasite growth remaining, % of DMSO control (lower = more inhibition)",[5],8.84%
same,"parasite growth, % of control (lower = inhibition)",[6],15.5%
same,"growth, % of control",[7],8.75%
same,Potency,[1],inactive
same,Potency,[2],inactive
COc1cccc2c1C(=O)c1c(O)c3c(c(O)c1C2=O)C[C@@](O)(C(=O)CO)C[C@@H]3O[C@H]1C[C@H](N)[C@H](O[C@@H]2CCCCO2)[C@H](C)O1,Potency,[1],inactive
same,Potency,[2],3.98 µM (active)
O=C(CCN1CCN(CCO)CC1)N1c2ccccc2Sc2ccc(C(F)(F)F)cc21,Potency,[1],inactive
same,Potency,[2],inactive
same,Potency,[3],inactive
COc1ccc(/C=C/C(=O)Nc2ccccc2C(=O)O)cc1OC,Potency,[1],7.08 µM (active)
same,Potency,[2],inactive
same,Potency,[3],inactive
O=C(O)/C=C/C(O)c1ccc(Cl)cc1 (stereo unspecified),Potency,[1],inactive
same,Potency,[2],inactive
CN(C)CCn1nnnc1SCC1=C(C(=O)O)N2C(=O)[C@@H](NC(=O)Cc3csc(N)n3)[C@H]2SC1,Potency,[1],inactive
same,Potency,[2],inactive
same,Potency,[3],inactive
CCOC(=O)c1ccccc1O,Potency,[1],inactive
same,Potency,[2],inactive
same,Potency,[3],inactive
COc1ccc(-c2cc(=S)ss2)cc1,Potency,[1],inactive
same,Potency,[2],inactive
Cc1c(Nc2ncccc2C(=O)O)cccc1C(F)(F)F,Potency,[1],inactive
same,Potency,[2],inactive
same,Potency,[3],inactive
O=C1CN(/N=C/c2ccc([N+](=O)[O-])o2)C(=O)N1,Potency,[1],inactive
same,Potency,[2],inactive
same,Potency,[3],inactive
Nc1ccc(C(=O)O)c(O)c1,Potency,[1],inactive
same,Potency,[2],inactive
same,Potency,[3],inactive
C=CCc1cccc(/C=N/NC(=O)CN2CCN(Cc3ccccc3)CC2)c1O,Potency,[8],10.5 µM (active)
same,Potency,[9],26.4 µM (active)
